# Laboratory results: PubChem BioAssay
# Values joined by “and” are separate entries in the source; they are usually repeats but may differ in a detail not shown here. Equal entries are not always repeated. Inconclusive results are not listed. Active and inactive are the calls of the source. Cut-off read from the data, not from the text of the source, unless noted: active = nuclear beta-catenin stimulation mostly above about 4.2% (no sharp cut-off); inactive = mostly below about 10%.
# Legend:
# [1] = liver-stage malaria parasite growth inhibition, primary screen, cell-based, HepG2, luciferase luminescence, HepG2 viability (AID 624349; in the data active = parasite load remaining mostly below about 12%, no sharp cut-off; inactive = mostly above about 10%;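 note: 100% = mean of DMSO negative control wells on the same plate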); details: P. berghei liver stage in HepG2, luciferase luminescence, concentration not given here; parasite load remaining: stronger effect = lower value; viability: measured here: HepG2 viability without parasites
# [2] = stimulators of nuclear beta-catenin in C2C12, primary screen, imaging, WNT3A-conditioned medium, mouse C2C12, NPC library (AID 1117326); details: stronger effect = higher value
# [3] = stimulators of insulin release from INS-1E, primary screen, cell-based, 5 mM glucose, NPC library (AID 1117329;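 active = compound raises insulin release from rat beta cells at 5 mM glucose, no numeric limit stated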); details: rat INS-1E insulin secretion, at 10 µM, stronger effect = higher value
# [4] = growth inhibition of GSK3B-pretreated HCT116 cells – cell-based, CellTiter-Glo, 0.2 to 20 µM (AID 1117336;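 active = compounds lowering colon cancer cell viability after pretreatment blocking the GSK3B kinase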); details: HCT116 viability after GSK3B inhibitor, at 20 µM, stronger effect = higher value
# [5] = inhibition of endothelial tube formation, primary screen, imaging, VEGF stimulated, CD31 staining, tube area, NPC library (AID 1117340;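 active = compound that reduces growth-factor-driven endothelial tube area in a mixed cell culture, no cutoff stated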); details: VEGF-stimulated ADSC/ECFC co-culture, at 10 µM, stronger effect = higher value
# [6] = glucagon-like peptide 1 release enhancers, primary assay, NCI-H716 cell line, NPC library (AID 1117341;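 active = compound raises GLP1 secretion from the human gut endocrine cells, with no numeric limit stated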); details: NCI-H716 cells, at 10 µM, stronger effect = higher value
# [7] = HCT116 colon cancer cell growth inhibition, primary screen, CellTiter-Glo luminescence, NPC library (AID 1117342;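 active = compounds that lower survival of HCT116 colon cancer cells in the luminescence readout, no numeric limit stated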); details: at 20 µM (top of the series)
# [8] = CellTiter-Glo luminescent readout of SW480 viability loss, NPC library primary (AID 1117343;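 active = compounds that lower viability of the colon cancer cells in the luminescence readout, with no numeric limit stated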); details: CellTiter-Glo luminescence; at 20 µM (top of the series) unless noted
# [9] = decreased DLD-1 cellular survival, CellTiter-Glo luminescent readout, NPC compound collection, primary HTS (AID 1117346;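 active = compounds that lower survival of DLD-1 colon cancer cells in the luminescence readout, no cutoff given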); details: DLD-1 viability, CellTiter-Glo luminescence; at 20 µM (top of the series)
# [10] = differential killing of epithelial or mesenchymal cells, primary screen, imaging, PC-3E GFP, TEM4-18 mCherry, co-culture (AID 1345086;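 active = compounds killing one labelled cell type while sparing the other, by normalised counts and ratio limits, not self-fluorescent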;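 for all read-outs here: cells exposed to compound for 72 h before imaging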;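 for red/green cell ratio (normalised): normalised mesenchymal count divided by normalised epithelial count so high means epithelial killing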); details: imaging cell counts, at 1 µM; for red/green cell ratio (normalised): actives lie on both sides, counts scaled to control wells, 1 = unselective
# [11] = sensitizers of A549 cells to miR-34 induction, primary screen, imaging, A549 dox-inducible miR-34, nuclei and caspase counts (AID 1347080;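 active = compounds whose cell count with miR-34 switched on is under 0.7 times the count with it off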); details: A549 miR-34 inducible, Hoechst nuclei count, 48 h
# [12] = biological target: NAD(+) hydrolase SARM1 (Homo sapiens) (UniProt Q6SZW1); test: SARM1 TIR NADase inhibitors, cell lysate, NAD-Glo luminescence (AID 1508614;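 active = compound whose remaining NAD level is above about 45 nM, limit read from the data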;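 note: higher remaining NAD means stronger inhibition of SARM1 NADase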); details: SAM-TIR HEK293T lysate NADase, at 1 µM, stronger effect = higher value
# [13] = survival rescue of mitochondrial mutant cells in low glucose, primary screen, MELAS cybrids, Rieske KO mouse fibroblasts, CellTiter-Glo (AID 1508586;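 active = mean z-score across replicates of 1.96 or higher in either the MELAS or the Rieske mutant cell line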;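 note: z relative to plate mean and SD of compound and empty wells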)
# [14] = system: Aerobactin synthetase IucA (Klebsiella pneumoniae); test: IucA aerobactin synthetase inhibitors, biochemical, Tocris library, absorbance (AID 1345561; call rule not given here;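 note: 100% = enzyme without compound and 0% = no enzyme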); details: purified IucA enzyme assay, absorbance (OD) read-out; stronger effect = lower value;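 tested at 8 µM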
# [15] = growth inhibition of DIPG glioma cells, dose response, cell-based, SU-DIPG-XVII, MIPE5.0, CellTiter-Glo, qHTS (AID 1347060; cut-off not given, nearly all actives have AC50 up to about 26 µM); details: SU-DIPG-XVII viability, CellTiter-Glo ATP luminescence
# [16] = growth inhibition of DIPG glioma cells, dose response, cell-based, SU-DIPG-XIII, MIPE4.0, CellTiter-Glo, qHTS (AID 1347061; cut-off not given, nearly all actives have AC50 up to about 37 µM;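 note: cells exposed to compound for 48 hours before readout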); details: SU-DIPG-XIII viability, CellTiter-Glo ATP luminescence
# [17] = growth inhibition of DIPG glioma cells, dose response, cell-based, JHH-DIPG-1, MIPE4.0, CellTiter-Glo, qHTS (AID 1347062; cut-off not given, nearly all actives have AC50 up to about 27 µM); details: JHH-DIPG-1 viability, CellTiter-Glo ATP luminescence
# [18] = SU-DIPG-XXV glioma cell viability, MIPE5.0 library, qHTS (AID 1347068; cut-off not given, nearly all actives have IC50 up to about 30 µM)
# [19] = viability rescue of complex I mutant cybrids, primary screen, cell-based, galactose medium, ATP luminescence (AID 1645843;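 active = z-score of at least 1.8 in each of two replicates, scored against plate mean and spread of sample wells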;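 note: positive z means more ATP and so rescue of galactose-driven cybrid death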); details: complex I mutant cybrid cells, 72 h, stronger effect = higher value
# [20] = measured here: epithelial PC-3E GFP cell survival
# [21] = measured here: mesenchymal TEM4-18 mCherry cell survival
# [22] = stronger effect = lower value, cell number ratio, induced over uninduced
# [23] = measured here: relative caspase fold change +Dox/-Dox
# [24] = measured here: total cells with miR-34 induction, stronger effect = lower value
# [25] = measured here: total cells without miR-34 induction
# [26] = MELAS cybrid survival, CellTiter-Glo 48 h, stronger effect = higher value
# [27] = Rieske KO mouse fibroblast survival, CellTiter-Glo 72 h
# Sequence of NAD(+) hydrolase SARM1 (Homo sapiens) (Q6SZW1 whole entry, looked up): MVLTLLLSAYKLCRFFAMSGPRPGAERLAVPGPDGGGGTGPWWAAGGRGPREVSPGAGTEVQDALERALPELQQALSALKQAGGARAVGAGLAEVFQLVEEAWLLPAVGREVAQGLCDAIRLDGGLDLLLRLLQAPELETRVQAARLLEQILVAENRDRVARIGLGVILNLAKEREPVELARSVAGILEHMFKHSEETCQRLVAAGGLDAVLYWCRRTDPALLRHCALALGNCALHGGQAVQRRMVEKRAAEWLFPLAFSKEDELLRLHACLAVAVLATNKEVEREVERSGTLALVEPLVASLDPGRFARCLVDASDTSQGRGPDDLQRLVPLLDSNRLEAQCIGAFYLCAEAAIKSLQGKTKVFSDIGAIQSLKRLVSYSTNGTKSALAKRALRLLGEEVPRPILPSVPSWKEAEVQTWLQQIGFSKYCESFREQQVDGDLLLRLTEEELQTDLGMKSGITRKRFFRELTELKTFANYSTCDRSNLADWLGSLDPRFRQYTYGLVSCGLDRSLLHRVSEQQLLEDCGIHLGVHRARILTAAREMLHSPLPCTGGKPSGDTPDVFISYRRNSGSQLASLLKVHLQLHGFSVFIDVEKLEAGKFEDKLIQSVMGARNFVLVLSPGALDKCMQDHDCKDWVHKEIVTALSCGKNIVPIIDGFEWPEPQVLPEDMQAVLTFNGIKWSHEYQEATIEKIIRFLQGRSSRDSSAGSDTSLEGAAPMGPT
smiles,measurement,setting,value
O=C(O)CN(CC(=O)O)Cc1cc2c(-c3ccccc3C(=O)O)c3cc(CN(CC(=O)O)CC(=O)O)c(=O)cc-3oc2cc1O,parasite load remaining,[1],107% (inactive)
same,viability,[1],73.2%
same,nuclear beta-catenin stimulation,[2]; at 10 µM,-1.1% (inactive)
same,nuclear beta-catenin stimulation,"[2]; stimulation, at 2 µM",-0.6%
same,insulin secretion stimulation,[3],-0.4% (inactive)
same,viability decrease,[4],38.8% (inactive)
same,tube area decrease,[5],19.9% (inactive)
same,GLP1 secretion stimulation,[6],0.8% (inactive)
same,inhibition of viability,[7],22.3% (inactive)
same,viability decrease (inhibition),[8],25.8% (inactive)
same,viability decrease (inhibition),[9],14.8% (inactive)
same,red/green cell ratio (normalised),[10],0.97 (inactive)
same,normalised cell number,[10]; [20],1.53
same,normalised cell number,[10]; [21],1.49
CC(=O)OCC(=O)[C@@]1(O)CCC2C3CCC4=CC(=O)CC[C@]4(C)C3[C@@H](O)C[C@@]21C (stereo partly drawn),parasite load remaining,[1],123% (inactive) and 70.8% (inactive)
same,viability,[1],73.9% and 90.3%
same,nuclear beta-catenin stimulation,[2]; at 10 µM,-1.1% (inactive)
same,nuclear beta-catenin stimulation,"[2]; stimulation, at 2 µM",-0.8%
same,insulin secretion stimulation,[3],-1.3% (inactive)
same,viability decrease,[4],-8% (inactive)
same,tube area decrease,[5],1.6% (inactive)
same,GLP1 secretion stimulation,[6],-3.9% (inactive)
same,inhibition of viability,[7],-1.6% (inactive)
same,viability decrease (inhibition),[8],-3% (inactive)
same,viability decrease (inhibition),[9],-12.5% (inactive)
same,red/green cell ratio (normalised),[10],1.16 (inactive)
same,normalised cell number,[10]; [20],1.24
same,normalised cell number,[10]; [21],1.44
same,fold change,[11]; [22],0.742 (inactive)
same,fold change,[11]; [23],1.6
same,cell count,[11]; [24],6930
same,cell count,[11]; [25],9340
CCCCCCCCCCOc1cc2c(=O)c(C(=O)OCC)c[nH]c2cc1OCC,parasite load remaining,[1],0.015% (active)
same,viability,[1],101%
same,nuclear beta-catenin stimulation,[2]; at 10 µM,-2.3% (inactive)
same,nuclear beta-catenin stimulation,"[2]; stimulation, at 2 µM",-0.1%
same,insulin secretion stimulation,[3],-0.4% (inactive)
same,viability decrease,[4],-29.2% (inactive)
same,tube area decrease,[5],-2% (inactive)
same,GLP1 secretion stimulation,[6],1.3% (inactive)
same,inhibition of viability,[7],-5.6% (inactive)
same,viability decrease (inhibition),[8],-212% (inactive)
same,viability decrease (inhibition),[9],-42% (inactive)
same,red/green cell ratio (normalised),[10],1 (inactive)
same,normalised cell number,[10]; [20],0.98
same,normalised cell number,[10]; [21],0.98
same,fold change,[11]; [22],0.938 (inactive)
same,fold change,[11]; [23],1.91
same,cell count,[11]; [24],11200
same,cell count,[11]; [25],11900
same,remaining NAD,[12],10 nM (inactive)
COc1ccc(Cc2cnc(N)nc2N)cc1OC,nuclear beta-catenin stimulation,[2]; at 10 µM,-0.5% (inactive)
same,nuclear beta-catenin stimulation,"[2]; stimulation, at 2 µM",-0.6%
same,insulin secretion stimulation,[3],0.9% (inactive)
same,viability decrease,[4],-3.05% (inactive)
same,tube area decrease,[5],-28.9% (inactive)
same,GLP1 secretion stimulation,[6],2.9% (inactive)
same,inhibition of viability,[7],-12.4% (inactive)
same,viability decrease (inhibition),[8],6.9% (inactive)
same,viability decrease (inhibition),[9],-5.4% (inactive)
same,red/green cell ratio (normalised),[10],1.2 (inactive)
same,normalised cell number,[10]; [20],1.03
same,normalised cell number,[10]; [21],1.23
same,fold change,[11]; [22],1.04 (inactive)
same,fold change,[11]; [23],0.896
same,cell count,[11]; [24],9080
same,cell count,[11]; [25],8710
same,remaining NAD,[12],10 nM (inactive)
Cc1c(F)c(N2CCNC(C)C2)cc2c1c(=O)c(C(=O)O)cn2C1CC1 (stereo not drawn),nuclear beta-catenin stimulation,[2]; at 10 µM,0.7% (inactive)
same,nuclear beta-catenin stimulation,"[2]; stimulation, at 2 µM",-0.2%
same,insulin secretion stimulation,[3],1.15% (inactive)
same,viability decrease,[4],57.3% (active)
same,tube area decrease,[5],-1% (inactive)
same,GLP1 secretion stimulation,[6],-0.4% (inactive)
same,inhibition of viability,[7],39.5% (inactive)
same,viability decrease (inhibition),[8],0% (inactive)
same,viability decrease (inhibition),[9],-10.1% (inactive)
same,red/green cell ratio (normalised),[10],1 (inactive)
same,normalised cell number,[10]; [20],1.13
same,normalised cell number,[10]; [21],1.12
same,z-score,[13]; [26],0.28 (inactive)
same,z-score,[13]; [27],-0.0779
O=C1c2ccccc2C(=O)C1c1ccc(Br)cc1,parasite load remaining,[1],54.8% (inactive)
same,viability,[1],105%
same,nuclear beta-catenin stimulation,[2]; at 10 µM,2.7% (inactive)
same,nuclear beta-catenin stimulation,"[2]; stimulation, at 2 µM",1.3%
same,insulin secretion stimulation,[3],4.3% (inactive)
same,viability decrease,[4],52.2% (active)
same,tube area decrease,[5],31.1% (inactive)
same,GLP1 secretion stimulation,[6],-0.4% (inactive)
same,inhibition of viability,[7],61.7% (active)
same,viability decrease (inhibition),[8],67.2% (active)
same,viability decrease (inhibition),[9],26.1% (inactive)
same,red/green cell ratio (normalised),[10],0.9 (inactive)
same,normalised cell number,[10]; [20],0.94
same,normalised cell number,[10]; [21],0.85
same,fold change,[11]; [22],0.831 (inactive)
same,fold change,[11]; [23],3.92
same,cell count,[11]; [24],10800
same,cell count,[11]; [25],13100
same,remaining NAD,[12],10 nM (inactive)
CC1(C)[C@@H]2CC[C@@]1(C)C(=O)C2,nuclear beta-catenin stimulation,[2]; at 10 µM,0.2% (inactive)
same,nuclear beta-catenin stimulation,"[2]; stimulation, at 2 µM",0.6%
same,insulin secretion stimulation,[3],2.4% (inactive)
same,viability decrease,[4],2.6% (inactive)
same,tube area decrease,[5],-4.3% (inactive)
same,GLP1 secretion stimulation,[6],-0.1% (inactive)
same,inhibition of viability,[7],10.9% (inactive)
same,viability decrease (inhibition),[8],2.9% (inactive)
same,viability decrease (inhibition),[9],15.5% (inactive)
same,red/green cell ratio (normalised),[10],0.84 (inactive)
same,normalised cell number,[10]; [20],1.25
same,normalised cell number,[10]; [21],1.05
same,remaining NAD,[12],10 nM (inactive)
CC[C@@H](CO)NCCN[C@@H](CC)CO,parasite load remaining,[1],80.8% (inactive) and 73.3% (inactive)
same,viability,[1],73% and 99%
same,nuclear beta-catenin stimulation,[2]; at 10 µM,0.5% (inactive)
same,nuclear beta-catenin stimulation,"[2]; stimulation, at 2 µM",4.7%
same,insulin secretion stimulation,[3],2.6% (inactive)
same,viability decrease,[4],-8% (inactive)
same,tube area decrease,[5],14.4% (inactive)
same,GLP1 secretion stimulation,[6],-1.2% (inactive)
same,inhibition of viability,[7],-4.17% (inactive)
same,viability decrease (inhibition),[8],11.7% (inactive)
same,viability decrease (inhibition),[9],-13% (inactive)
same,red/green cell ratio (normalised),[10],0.98 (inactive)
same,normalised cell number,[10]; [20],0.99
same,normalised cell number,[10]; [21],0.97
same,fold change,[11]; [22],0.901 (inactive)
same,fold change,[11]; [23],1.1
same,cell count,[11]; [24],11300
same,cell count,[11]; [25],12600
same,remaining NAD,[12],10 nM (inactive)
CCOCC(O)COc1ccc(NC(=O)CC[S+](C)C)cc1 (stereo not drawn),nuclear beta-catenin stimulation,[2]; at 10 µM,-0.1% (inactive)
same,nuclear beta-catenin stimulation,"[2]; stimulation, at 2 µM",-0.3%
same,insulin secretion stimulation,[3],0.8% (inactive)
same,viability decrease,[4],-7.6% (inactive)
same,tube area decrease,[5],-11.2% (inactive)
same,GLP1 secretion stimulation,[6],-0.3% (inactive)
same,inhibition of viability,[7],0.1% (inactive)
same,viability decrease (inhibition),[8],-6.5% (inactive)
same,viability decrease (inhibition),[9],-3.6% (inactive)
same,remaining activity,[14],96.6% (inactive)
same,outcome,[15],inactive
same,outcome,[16],inactive
same,outcome,[17],inactive
same,outcome,[18],inactive
same,fold change,[11]; [22],0.867 (inactive) and 0.902 (inactive)
same,fold change,[11]; [23],0.938 and 2.11
same,cell count,[11]; [24],8140 and 8470
same,cell count,[11]; [25],9400 and 9390
same,z-score,[13]; [26],-0.246 (inactive)
same,z-score,[13]; [27],0.62
same,z-score,[19],-0.075 (inactive)
CC(O)Cn1cnc2c1c(=O)n(C)c(=O)n2C (stereo not drawn),parasite load remaining,[1],123% (inactive)
same,viability,[1],89%
same,nuclear beta-catenin stimulation,[2]; at 10 µM,3.9% (inactive)
same,nuclear beta-catenin stimulation,"[2]; stimulation, at 2 µM",0.4%
same,insulin secretion stimulation,[3],-0.4% (inactive)
same,viability decrease,[4],24.9% (inactive)
same,tube area decrease,[5],7.5% (inactive)
same,GLP1 secretion stimulation,[6],1.8% (inactive)
same,inhibition of viability,[7],8.77% (inactive)
same,viability decrease (inhibition),[8],26.1% (inactive)
same,viability decrease (inhibition),[9],6.9% (inactive)
same,red/green cell ratio (normalised),[10],0.96 (inactive)
same,normalised cell number,[10]; [20],1.09
same,normalised cell number,[10]; [21],1.04
same,fold change,[11]; [22],0.894 (inactive)
same,fold change,[11]; [23],1.1
same,cell count,[11]; [24],7540
same,cell count,[11]; [25],8430
same,remaining NAD,[12],10 nM (inactive)
